According to PubChem BioAssay (Tox21):
Values without a mark were called inactive. Results filed as inconclusive are left out. Where a call stands in place of a potency, no number is given. Activity calls are given as the source filed them. The call rests on the fitted dose curve; in most records, active means well fitted curve in the direction sought with a large enough effect in the repeat runs; inconclusive means weak or mixed curves; inactive means no such curve, though single readings can be large; an effect the other way counts as inactive or inconclusive.

What was measured:
[1] = qHTS RealTime-Glo MT Cell Viability Assay in HEK293 cells - 0 hour (AID 1224880); further: nearly all actives have a fitted effect of over 45% in size; further: potency means the concentration at half of the fitted maximal effect; on activity change, negative = cytotoxicity: top concentration of the series differs between compounds
Summary of the method: (§1)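 qHTS format; HEK293 cells with NanoLuc/prosubstrate reagent, 37 C/5% CO2 for 5 h pre-dosing; compounds 23 nL in DMSO; luminescence at each time point reflects viable cells.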

[2] = A CellTox Green Cytotoxicity Assay to monitor cytotoxicity in HEK293 cells - 32 hour (AID 1224881); further: nearly all actives have a fitted effect of over 40% in size; further: potency means the concentration at half of the fitted maximal effect
Summary of the method: (§2)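 Each value comes from one timepoint of a single continuous run in which HEK293 cells with CellTox Green were exposed to compound for up to 40 h at 37 C, dye fluorescence rising with cell death.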

[3] = A CellTox Green Cytotoxicity Assay to monitor cytotoxicity in HepG2 cells - 0 hour (AID 1224882); further: nearly all actives have a fitted effect of over 35% in size; further: potency means the concentration at half of the fitted maximal effect
Summary of the method: (§3)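 Continuous culture of HepG2 cells with a membrane-impermeant DNA dye; rising fluorescence marks dead cells. Compound exposure lasted up to 40 h at 37 C, with reads every 8 h from 0 h.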

[4] = A CellTox Green Cytotoxicity Assay to monitor cytotoxicity in HepG2 cells - 32 hour (AID 1224883); further: nearly all actives have a fitted effect of over 50% in size; further: potency means the concentration at half of the fitted maximal effect
Summary of the method: as §3

[5] = A CellTox Green Cytotoxicity Assay to monitor cytotoxicity in HEK293 cells - 8 hour (AID 1224884); further: nearly all actives have a fitted effect of over 35% in size; further: potency means the concentration at half of the fitted maximal effect
Summary of the method: as §2

[6] = qHTS RealTime-Glo MT Cell Viability Assay in HepG2 cells - 16 hour (AID 1224885); further: nearly all actives have a fitted effect of over 50% in size
Summary of the method: (§4)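 Viability was tracked continuously by NanoLuc luminescence from prosubstrate reduced by living HepG2 cells, at successive time points over 40 h of compound exposure. Cells with reagent were preincubated 5 h at 37 °C before compound addition.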

[7] = qHTS RealTime-Glo MT Cell Viability Assay in HEK293 cells - 24 hour (AID 1224886); further: top concentration of the series differs between compounds; nearly all actives have a fitted effect of over 50% in size
Summary of the method: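 Viability tracked continuously by luminescence as live cells reduce a prosubstrate for NanoLuc; HEK293 cells preincubated 5 h, compound-treated at 37 C, and read at 0, 8, 16, 24, 32 and 40 h.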

[8] = qHTS RealTime-Glo MT Cell Viability Assay in HEK293 cells - 8 hour (AID 1224887); further: nearly all actives have a fitted effect of over 50% in size; further: potency means the concentration at half of the fitted maximal effect; on activity change, negative = cytotoxicity: top concentration of the series differs between compounds
Summary of the method: as §1

[9] = A CellTox Green Cytotoxicity Assay to monitor cytotoxicity in HEK293 cells - 16 hour (AID 1224888); further: nearly all actives have a fitted effect of over 35% in size; further: potency means the concentration at half of the fitted maximal effect
Summary of the method: as §2

[10] = qHTS RealTime-Glo MT Cell Viability Assay in HepG2 cells - 0 hour (AID 1224889); further: nearly all actives have a fitted effect of over 50% in size; further: potency means the concentration at half of the fitted maximal effect
Summary of the method: as §4

Row | Structure (SMILES) | Potency [1] | Potency [2] | Potency [3] | Potency [4] | Potency [5] | Potency [6] | Potency [7] | Potency [8] | Potency [9] | Potency [10] | activity change, negative = cytotoxicity [1] | cytotoxicity increase [2] | cytotoxicity [3] | cytotoxicity increase [4] | cytotoxicity increase [5] | activity change, negative = cytotoxic [6] | activity change, negative = cytotoxicity [7] | activity change, negative = cytotoxicity [8] | activity change [9]
1 | Cc1cc(CCC(=O)OCCOCCOCCOC(=O)CCc2cc(C)c(O)c(C(C)(C)C)c2)cc(C(C)(C)C)c1O | inactive | inactive | inactive | inactive | inactive | inactive | inactive | 33.8 µM (active) | inactive | inactive | – | – | – | – | – | – | – | – | –
2 | CC(=O)NCCO | inactive | inactive | inactive | inactive | inactive | inactive | inactive | inactive | inactive | – | – | – | – | – | – | – | – | – | –
3 | Cc1c[nH]c2ccccc12 | inactive | inactive | inactive | inactive | inactive | inactive | inactive | inactive | inactive | inactive | – | – | – | – | – | – | – | – | –
4 | C[C@@H]1C[C@H]2[C@@H]3CCC4=CC(=O)C=C[C@]4(C)[C@@]3(F)[C@@H](O)C[C@]2(C)[C@@]1(O)C(=O)COP(=O)(O)O | inactive | inactive | inactive | inactive | inactive | inactive | inactive | inactive | inactive | – | – | – | – | – | – | – | – | – | –
5 | CC(=O)N[C@@H](Cc1ccc(O)cc1)C(=O)O | inactive | inactive | inactive | inactive | inactive | inactive | inactive | inactive | inactive | inactive | – | – | – | – | – | – | – | – | –
6 | COC(=O)CC(C(C)=O)C(=O)OC (stereo not drawn) | inactive | inactive | inactive | inactive | inactive | inactive | inactive | inactive | inactive | inactive | – | – | – | – | – | – | – | – | –
7 | Oc1cccc2[nH]ccc12 | inactive | inactive | inactive | inactive | inactive | inactive | inactive | inactive | inactive | inactive | – | – | – | – | – | – | – | – | –
8 | O=S(=O)(Cl)c1c(Cl)cccc1Cl | inactive | inactive | inactive | inactive | inactive | inactive | inactive | inactive | inactive | – | – | – | – | – | – | – | – | – | –
9 | CC(=O)c1ccc[nH]1 | inactive | inactive | inactive | inactive | inactive | inactive | inactive | inactive | inactive | inactive | – | – | – | – | – | – | – | – | –
10 | CC1=CC[C@@H]2C[C@H]1C2(C)C | – | – | – | – | – | – | – | – | – | – | -16.1% [at 15.8 µM] | 1.12% [at 15.8 µM] | -3.74% [at 15.8 µM] | -9% [at 15.8 µM] | 0.245% [at 15.8 µM] | 1.14% [at 15.8 µM] | 1.87% [at 15.8 µM] | -0.368% [at 15.8 µM] | 1.29% [at 15.8 µM, stronger effect = higher value]
11 | CNc1c2c(nn1C)CCCC2 | inactive | inactive | inactive | inactive | inactive | inactive | inactive | inactive | inactive | inactive | – | – | – | – | – | – | – | – | –
12 | CC(=O)NNC(C)=O | inactive | inactive | inactive | inactive | inactive | inactive | inactive | inactive | inactive | – | – | – | – | – | – | – | – | – | –
13 | O=C(c1ccccc1)C1CCC1 | inactive | 24.5 µM (active) | 38.9 µM (active) | 38.9 µM (active) | 38.9 µM (active) | inactive | inactive | inactive | 27.5 µM (active) | – | – | – | – | – | – | – | – | – | –
14 | CCN(CC)c1cccc(O)c1 | inactive | inactive | inactive | inactive | inactive | inactive | inactive | inactive | inactive | inactive | – | – | – | – | – | – | – | – | –
15 | COc1ccc(C)cc1 | inactive | inactive | inactive | inactive | inactive | inactive | inactive | inactive | inactive | inactive | – | – | – | – | – | – | – | – | –
16 | CCC1CCC(CCC(=O)O)C1 (stereo not drawn) | inactive | inactive | inactive | inactive | inactive | inactive | inactive | inactive | inactive | inactive | – | – | – | – | – | – | – | – | –
17 | Cc1ccc(N(CCO)CCO)cc1 | inactive | inactive | inactive | inactive | inactive | inactive | inactive | inactive | inactive | inactive | – | – | – | – | – | – | – | – | –
18 | NC(=O)c1ccccc1[N+](=O)[O-] | inactive | 1.78 µM (active) | inactive | inactive | inactive | inactive | inactive | inactive | – | inactive | – | – | – | – | – | – | – | – | –
19 | O=C(NS(=O)(=O)/C=C/c1ccccc1)c1ccc(F)cc1Cl | 12.3 µM (active) | inactive | inactive | 54.9 µM (active) | inactive | inactive | inactive | inactive | inactive | 19.5 µM (active) | – | – | – | – | – | – | – | – | –
20 | CC(C)(C)NCC(O)COc1cccc2c1C[C@H](O)[C@H](O)C2 (stereo partly drawn) | inactive | inactive | inactive | inactive | inactive | inactive | inactive | inactive | inactive | inactive | – | – | – | – | – | – | – | – | –
21 | COc1ccc(C2C(=O)c3ccccc3C2=O)cc1 | inactive | inactive | inactive | inactive | inactive | inactive | inactive | inactive | inactive | inactive | – | – | – | – | – | – | – | – | –
22 | Cc1ccc2c(c1)CCCN2 | inactive | inactive | inactive | inactive | inactive | inactive | inactive | inactive | inactive | inactive | – | – | – | – | – | – | – | – | –
23 | CCCOC(=O)c1c(Cl)c(Cl)c(Cl)c(Cl)c1C(=O)OCCC | inactive | inactive | inactive | inactive | inactive | inactive | inactive | inactive | inactive | inactive | – | – | – | – | – | – | – | – | –
